Compounds with a hit are over-represented: about 12% of the library has one in this group of screens.
CHX counter: Cycloheximide Counterscreen for Small Molecule Inhibitors of Shiga Toxin; cell reporter, cycloheximide protein synthesis inhibition counterscreen; max response, %; 300,000 tested, 12% active; AID 2314, 2010; in the data active = max response mostly above about 13%, no sharp cut-off; inactive = mostly below about 14%; note: read at 38.3 µM for the half of the compounds with a filed dose
Shiga toxin inh: A qHTS for Small Molecule Inhibitors of Shiga Toxin; Vero cells, Shiga toxin protein synthesis inhibition reporter; inhibition, % at 38.7 µM; 290,000 tested, 9.2% active; AID 2315, 2010; in the data active = inhibition mostly above about 28%, no sharp cut-off; inactive = mostly below about 43%
Sm TGR inh: qHTS Assay for the Inhibitors of Schistosoma Mansoni Peroxiredoxins; Schistosoma mansoni thioredoxin glutathione reductase (TGR), Q962Y6; purified TGR, DTNB reduction, TNB absorbance 405 nm; Potency, µM (doses to about 114 µM), most hits filed as inhibitors; 360,000 tested, 3% active; AID 485364, 2010; active = well fitted inhibition curve with a large enough effect; inconclusive = small, poorly fitted or top-dose-only effect; inactive = no such curve, though single readings can be large or run the other way; note: nearly all actives have a fitted effect of over 60% in size
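TGR 20 nM + NADPH 100 uM (dispensed conc.), cpd preinc 15 min RT; start with NADPH (500 uM addition) then DTNB (15 mM addition). Kinetic TNB absorbance, 405 nm filter. Four-parameter Hill fit across titration.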
FMDV inh: High Throughput Screening for Foot and Mouth Disease Virus Antivirals; 410,000 tested, 1.2% active; Potency, µM (series often up to 57.9 µM), usual class: inhibitors; FMDV antiviral cell-based qHTS; AID 1159524, 2015; calls by dose curve; tested in HEK293T cells; note: read-out not given here; nearly all actives have a fitted effect of over 45% in size
Each line names hits and unclear results; the compound was inactive in the other large screens.

Cc1cccc(C(=O)OCc2cnc(Cl)s2)c1	CHX counter 11
Cc1cccc(C)c1NC(=O)/C(=C/c1ccco1)c1ccccc1	Sm TGR inh 32µM
CCN(CC)C(=O)CSc1nc(N)c(C(=O)Nc2ccc(OC)cc2)s1	none
CCOc1ccc(C2=CC(c3cc(Br)ccc3F)n3ncnc3N2)cc1Cl (stereo not given)	none (no result: CHX counter, Shiga toxin inh)
CN(CC(=O)N1CCN(Cc2ccccc2)CC1)S(=O)(=O)c1ccc(F)cc1	none
c1ccc(Cn2ncc3c(N4CCN(c5ccccc5)CC4)ncnc32)cc1	FMDV inh 22.4µM (no result: CHX counter, Shiga toxin inh, Sm TGR inh)
Cc1ccccc1-n1ncc(C(C)NC(=O)c2ccco2)c1C (stereo not given)	CHX counter 28.5, Shiga toxin inh 54.9
COc1ccccc1N1CCN(C(=O)c2ccc(-c3ccccc3)cc2)CC1	CHX counter 20.4
Brc1ccc(-c2ccccc2)cc1	none (no result: CHX counter, Shiga toxin inh)
Cn1c(=O)c2c(-c3ccc(Cl)cc3)ccnc2n(C)c1=O	none (no result: CHX counter, Shiga toxin inh)
CCOC(=O)c1c(NC(=O)CSc2cn(CCNC(=O)c3ccc(OC)cc3)c3ccccc23)sc2c1CCCC2	none (no result: CHX counter, Shiga toxin inh)
COC(=O)c1cnc2ccccc2n1	CHX counter 16
CN(C)c1ccc(/C=C2/C(=O)N(c3ccc([N+](=O)[O-])cc3)N=C2N2CCOCC2)cc1	none (no result: FMDV inh)
Cc1cc(C)cc(NC(=O)c2cc(C)n(Cc3cccs3)c2C)c1	CHX counter 48.9, Shiga toxin inh 53.0, Sm TGR inh 39.8µM
O=c1[nH]c2ccccc2n1C1CCN(C(CCc2ccccc2)c2nnnn2-c2ccc3c(c2)OCCO3)CC1 (stereo not given)	FMDV inh 25.1µM (no result: CHX counter, Shiga toxin inh, Sm TGR inh)
Cn1nnnc1SCCCNCc1ccccc1OCc1ccc(F)cc1	none (no result: CHX counter, Shiga toxin inh)
CS(=O)(=O)c1ccc2c(c1)sc1nc(=O)c(/C=C3/C=CC(=O)C(O)=C3)c(N)n12	CHX counter 20, Shiga toxin inh 41, Sm TGR inh 45µM
CCOC(=O)c1ccc(Nc2nc(C)cc(C)n2)cc1	none
O=C(NC1CC(=O)N(c2ccc(Cl)cc2)C1)c1ccc(S(=O)(=O)N2CCCC2)cc1 (stereo not given)	none (no result: CHX counter, Shiga toxin inh)
Cc1cnc(-n2ncc(C(=O)N(C)C3CCOC3)c2C)nc1-c1ccc(F)cc1 (stereo not given)	none (no result: CHX counter, Shiga toxin inh, Sm TGR inh)
O=C(O)CSc1nc2ccccc2[nH]1	none
COc1ccc(C2=NC(c3ccc(Cl)cc3)C(c3ccc(Cl)cc3)N2C(=O)N2CCNC(=O)C2)c(OC(C)C)c1 (stereo not given)	none (no result: Sm TGR inh, FMDV inh)
CC(=O)Nc1ccc(OC(=O)N2CCCCC2)cc1	CHX counter 12
COc1ccccc1C(=O)N/N=C/c1cnc2ccccc2n1	CHX counter 59, Shiga toxin inh 125
COc1ccc(-c2cc(C(=O)Nc3ccccc3SC)no2)cc1	none
CCOc1ccc2ncc3c(-c4ccccc4)nn(CC(=O)Nc4cccc(F)c4)c3c2c1	none (no result: CHX counter, Shiga toxin inh)
C/C(=N\Nc1cccc([N+](=O)[O-])c1)c1ccccc1O	CHX counter 32.7, Shiga toxin inh 72.8
CN(C)c1ccncc1C(=O)Nc1ccc(F)cc1F	none
O=C(NCc1nc2ncc(Br)cc2[nH]1)c1ccccc1	CHX counter 15.4
O=C(N/N=C/c1cccc([N+](=O)[O-])c1)c1cccc2cc[nH]c12	CHX counter 28.8, Shiga toxin inh 57.6
CC(C)(C)c1ccc(-c2nnc(N)s2)cc1	CHX counter 59, Shiga toxin inh 80
CCC(=O)Nc1ccc(NC(=S)NC(=O)/C=C/c2ccco2)cc1	Sm TGR inh 28.2µM (no result: Shiga toxin inh)
COc1ccc(-c2nc(CN3CCN(c4ncnc5ccccc45)CC3)c(C)o2)c(OC)c1	Sm TGR inh inconclusive, FMDV inh 20µM
O=C(/C=C/c1ccco1)NC(=S)NNC(=O)c1ccco1	Sm TGR inh 39.8µM (no result: FMDV inh)
COc1ccc(C2C=C(c3ccc(Br)s3)Nc3ncnn32)cc1OC (stereo not given)	Sm TGR inh 50.1µM (no result: FMDV inh)
O=C(NNC(=S)Nc1ccc(OC(F)F)cc1)c1cc2c(s1)CCCC2	CHX counter 14
CC(C)(C)OC(=O)N1C2C=CC1C1=COCCN1C2=O (stereo not given)	none (no result: Sm TGR inh, FMDV inh)
Cn1nnc2c(NCc3ccc(Cl)cc3)ncnc21	none (no result: CHX counter, Shiga toxin inh)
Cc1c(CCC(=O)NCCc2ccccc2)c(=O)oc2c(C)c(O)ccc12	none (no result: CHX counter, Shiga toxin inh)
CN(c1ccccc1)S(=O)(=O)c1ccc(NC(=O)c2ccccc2)cc1	Shiga toxin inh active, FMDV inh inconclusive
COc1ccc(-c2cn3nc(N4CCCC(C(=O)Nc5cccc(Cl)c5C)C4)sc3n2)cc1 (stereo not given)	none (no result: CHX counter, Shiga toxin inh)
CCCCn1c(N)nc2ccccc21	none (no result: FMDV inh)
COc1cccc(NC(=O)C2CCCN(c3nnc(-n4c(C)ccc4C)s3)C2)c1 (stereo not given)	none (no result: CHX counter, Shiga toxin inh)
Cc1ccc(-c2nc3cccnc3s2)cc1NS(=O)(=O)c1ccc2c(c1)OCCO2	CHX counter 39.9, Shiga toxin inh 19.1
Cc1ccc(NC(=S)/C(=C(\[O-])c2ccc(Cl)s2)[n+]2cccc(CO)c2)cc1C	CHX counter 40, Shiga toxin inh 68, Sm TGR inh inconclusive
Cc1ccc(C(=O)/C=C/c2ccc(-c3ccc(C)cc3)o2)cc1	Sm TGR inh inconclusive
Cc1nnc(SCC(=O)N2CCc3ccccc32)s1	CHX counter 20, Shiga toxin inh active (no result: FMDV inh)
CCCNC(=O)c1oc2ccc3c(c2c1C)C=CC(C)(C)O3	CHX counter 49, Shiga toxin inh 76
COc1ccc(S(=O)(=O)NCc2ccco2)cc1N(C)S(=O)(=O)c1ccccc1	CHX counter 33, Shiga toxin inh 51
Nc1c(C(=O)O)cnc2c(-c3ccc(Cl)cc3)cnn12	CHX counter 26.9
COC(=O)c1ccc(C(C2C(=O)CC(C)(C)CC2=O)C2C(=O)CC(C)(C)CC2=O)cc1	Sm TGR inh inconclusive
CCN(CC)C(=O)c1cccc(-c2csc(C(C)(O)c3cccc(F)c3)n2)c1 (stereo not given)	FMDV inh 25µM (no result: CHX counter, Shiga toxin inh, Sm TGR inh)
Cc1ccc(CNC(=O)Cn2cc(S(=O)(=O)Cc3ccccc3Cl)c3ccccc32)cc1	none (no result: CHX counter, Shiga toxin inh)
CN(C)c1ccc(C=Nc2cnn(C)c2C(N)=O)cc1	CHX counter 39, Shiga toxin inh 90
O=C(NCCc1nnc2n1CCN(Cc1ccc(F)cc1)CC2)c1ccc(F)cc1	none (no result: CHX counter, Shiga toxin inh, Sm TGR inh)
CCOC(=O)C1CCN(S(=O)(=O)c2ccc(N3CCCCS3(=O)=O)cc2)CC1	FMDV inh inconclusive (no result: CHX counter, Shiga toxin inh)
CCn1ncc(/C=N\NC(=O)COc2ccccc2)c1C	Shiga toxin inh 67
O=C(COC(=O)C1=COCCO1)Nc1ncc(Cl)cc1Cl	none (no result: CHX counter, Shiga toxin inh)
N#Cc1c(NC(=O)c2ccncc2)sc2c1CCC2	CHX counter 17, Shiga toxin inh 47, Sm TGR inh inconclusive
COc1ccc(C2CC(c3ccccc3)Oc3c(C)ccc(C)c32)cc1 (stereo not given)	none (no result: Sm TGR inh, FMDV inh)
COc1cccc(NC(=O)CNCc2ccccc2)c1	CHX counter 29, Shiga toxin inh 62
CN(C)c1ccc(N=Nc2ccccc2C(=O)OCC(=O)N2CCCC2)cc1	none
O=C1c2cccc3cccc(c23)C(=O)C1(O)O	FMDV inh 22µM (no result: CHX counter, Shiga toxin inh, Sm TGR inh)
CN(C)c1ccc(-c2nc3ccccc3c(=O)[nH]2)cc1	CHX counter 36.1, Shiga toxin inh 37.5
O=C(OCc1cnc(Cl)s1)c1cccc(Cl)c1	none
CNC(=O)COc1ccc(NC(=O)c2ccc(-c3nn(C)c(=O)c4ccccc34)cc2)cc1	none (no result: CHX counter, Shiga toxin inh)
Oc1ccccc1/C=N/Nc1ccnc(SCc2ccccc2)n1	CHX counter 24
CCOc1ccc2cc(C(=O)c3ccccc3)c(=O)oc2c1	CHX counter 33, Shiga toxin inh active
Cc1cccc(NC(=O)c2oc3ccccc3c2NC(=O)c2cc(=O)c3cc(Cl)ccc3o2)c1	none (no result: CHX counter, Shiga toxin inh)

Screening data deposited in PubChem BioAssay by National Center for Advancing Translational Sciences (NCATS).
